Values joined by “and” are separate entries in the source; they are usually repeats but may differ in a detail not shown here. Equal values may be shown once. Among all 5,500 compounds or so, about 2,000 (36%) were called active. Roughly 18% stayed inconclusive and do not appear here. No stated cut-off is given here; in the data, active means normalized growth mostly below about 0.91 (no sharp cut-off); inconclusive means no clear call, values can overlap the other calls; inactive means mostly above about 0.92. The list shows a part of the results.
Experiment: chemical genetic growth profiling, strain panel (AID 1159580);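 further: tested at 20 µM; growth read once vehicle control cultures reached saturation at 30 °C; 1 = growth at the plate median or of vehicle wells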
Details: S. cerevisiae deletion strains, growth OD

Measured: normalized growth

O=c1cc[nH]c(=S)[nH]1
inactive: locus YAL013W, strain DEP1, stronger effect = lower value 1.03 | locus YAL021C, strain ccr4, stronger effect = lower value 1.03 | locus YAL026C, strain drs2, stronger effect = lower value 0.987 | locus YAL030W, strain snc1, stronger effect = lower value 1 | locus YBL061C, strain skt5, stronger effect = lower value 1 | locus YBR009C, strain hhf1, stronger effect = lower value 0.964 | locus YBR021W, strain FUR4, stronger effect = lower value 1.02 | locus YBR023C, strain chs3, stronger effect = lower value 1.01 | locus YBR171W, strain sec66, stronger effect = lower value 1.01 | locus YBR229C, strain ROT2, stronger effect = lower value 1.01 | locus YBR231C, strain swc5, stronger effect = lower value 1.02 | locus YBR279W, strain paf1, stronger effect = lower value 0.997 | locus YCL011C, strain gbp2, stronger effect = lower value 0.997 | locus YCL016C, strain dcc1, stronger effect = lower value 1 | locus YCL029C, strain bik1, stronger effect = lower value 1.01 | locus YCL061C, strain MRC1, stronger effect = lower value 1.03 | locus YCL069W, strain vba3, stronger effect = lower value 1.01 | locus YCR088W, strain abp1, stronger effect = lower value 1.01 | locus YDL005C, strain med2, stronger effect = lower value 1.04 | locus YDL035C, strain GPR1, stronger effect = lower value 1.02 | locus YDL040C, strain nat1, stronger effect = lower value 1.01 | locus YDL074C, strain BRE1, stronger effect = lower value 1.03 | locus YDL101C, strain DUN1, stronger effect = lower value 1.03 | locus YDL134C, strain PPH21, stronger effect = lower value 1.02 | locus YDL185W, strain tfp1, stronger effect = lower value 1.01 | locus YDL192W, strain arf1, stronger effect = lower value 1.02 | locus YDR001C, strain nth1, stronger effect = lower value 1 | locus YDR069C, strain doa4, stronger effect = lower value 1.04 | locus YDR101C, strain arx1, stronger effect = lower value 1.01 | locus YDR137W, strain rgp1, stronger effect = lower value 1.04 | locus YDR150W, strain NUM1, stronger effect = lower value 1.01 | locus YDR159W, strain sac3, stronger effect = lower value 1.02 | locus YDR162C, strain NBP2, stronger effect = lower value 1.02 | locus YDR195W, strain ref2 1.03 | locus YDR297W, strain sur2, stronger effect = lower value 1.01 | locus YDR318W, strain mcm21, stronger effect = lower value 1.03 | locus YDR334W, strain swr1, stronger effect = lower value 1 | locus YDR335W, strain msn5, stronger effect = lower value 1.01 | locus YDR388W, stronger effect = lower value 1 | locus YDR392W, strain spt3, stronger effect = lower value 0.962 | locus YDR502C, strain sam2, stronger effect = lower value 1.03 | locus YEL003W, strain gim4, stronger effect = lower value 1 | locus YEL037C, strain rad23, stronger effect = lower value 0.991 | locus YEL061C, strain CIN8 (second series), stronger effect = lower value 1 | locus YEL061C, strain CIN8, stronger effect = lower value 1.01 | locus YER015W, strain faa2, stronger effect = lower value 1.01 | locus YER016W, strain bim1, stronger effect = lower value 1.01 | locus YER110C, stronger effect = lower value 1 | locus YER111C, strain swi4, stronger effect = lower value 1.01 | locus YER155C, strain BEM2 (second series), stronger effect = lower value 1.04 | locus YER155C, strain BEM2, stronger effect = lower value 1.01 | locus YER167W, strain BCK2, stronger effect = lower value 1.02 | locus YFR010W, strain ubp6, stronger effect = lower value 0.997 | locus YGL078C, strain dbp3, stronger effect = lower value 1.01 | locus YGL086W, strain mad1, stronger effect = lower value 1 | locus YGL167C, strain pmr1, stronger effect = lower value 1 | locus YGL173C, strain kem1, stronger effect = lower value 1.01 | locus YGL227W, strain vid30, stronger effect = lower value 1.01 | locus YGL240W, strain doc1, stronger effect = lower value 1.07 | locus YGL248W, strain PDE1, stronger effect = lower value 1.01 | locus YGL253W, strain hxk2, stronger effect = lower value 1.03 | locus YGR078C, strain PAC10, stronger effect = lower value 1.03 | locus YGR135W, strain pre9, stronger effect = lower value 1.02 | locus YGR229C, strain SMI1, stronger effect = lower value 1.03 | locus YGR252W, strain gcn5, stronger effect = lower value 1.09 | locus YHR013C, strain ard1, stronger effect = lower value 1.04 | locus YHR027C, strain rpn1, stronger effect = lower value 1 | locus YHR030C, strain SLT2, stronger effect = lower value 1.02 and 0.995 | locus YHR079C, strain IRE1 (second series), stronger effect = lower value 0.999 | locus YHR079C, strain IRE1, stronger effect = lower value 1.01 | locus YHR094C, strain hxt1, stronger effect = lower value 0.983 | locus YHR129C, strain ARP1, stronger effect = lower value 1.01 | locus YHR142W, strain chs7, stronger effect = lower value 0.987 | locus YHR200W, strain rpn10, stronger effect = lower value 1.02 | locus YIL066C, strain RNR3, stronger effect = lower value 1.03 | locus YIL073C, strain SPO22, stronger effect = lower value 1.03 | locus YIL125W, strain kgd1, stronger effect = lower value 1.01 | locus YIR030C, strain dcg1, stronger effect = lower value 1.01 | locus YJL092W, strain hpr5, stronger effect = lower value 1 | locus YJL095W, strain BCK1 (second series), stronger effect = lower value 1.01 | locus YJL095W, strain BCK1, stronger effect = lower value 1.04 and 1.01 | locus YJL115W, strain asf1, stronger effect = lower value 1.01 | locus YJL129C, strain trk1, stronger effect = lower value 1.01 | locus YJL134W, strain LCB3, stronger effect = lower value 1.01 | locus YJL154C, strain vps35, stronger effect = lower value 1.01 | locus YJL164C, strain tpk1, stronger effect = lower value 0.983 | locus YJL166W, strain qcr8, stronger effect = lower value 1.03 | locus YJL168C, strain set2, stronger effect = lower value 0.997 | locus YJL187C, strain SWE1 (second series), stronger effect = lower value 1.04 | locus YJL187C, strain SWE1, stronger effect = lower value 1.01 | locus YJR043C, strain POL32, stronger effect = lower value 1.02 | locus YJR066W, strain TOR1, stronger effect = lower value 0.917
